# Screening results as filed in PubChem.
# D1 potentiator = Potentiators of Human D1 Dopamine Receptor: qHTS; D(1A) dopamine receptor (Homo sapiens), P21728; HEK293 TREx D1 cells, calcium flux, dopamine EC20 potentiation; potentiation, % at 10 µM; hit rate 0.036% among 360,000; in the data active = potentiation above about 30%; note: 0% is about no effect
# Target sequence (P21728 whole entry, looked up): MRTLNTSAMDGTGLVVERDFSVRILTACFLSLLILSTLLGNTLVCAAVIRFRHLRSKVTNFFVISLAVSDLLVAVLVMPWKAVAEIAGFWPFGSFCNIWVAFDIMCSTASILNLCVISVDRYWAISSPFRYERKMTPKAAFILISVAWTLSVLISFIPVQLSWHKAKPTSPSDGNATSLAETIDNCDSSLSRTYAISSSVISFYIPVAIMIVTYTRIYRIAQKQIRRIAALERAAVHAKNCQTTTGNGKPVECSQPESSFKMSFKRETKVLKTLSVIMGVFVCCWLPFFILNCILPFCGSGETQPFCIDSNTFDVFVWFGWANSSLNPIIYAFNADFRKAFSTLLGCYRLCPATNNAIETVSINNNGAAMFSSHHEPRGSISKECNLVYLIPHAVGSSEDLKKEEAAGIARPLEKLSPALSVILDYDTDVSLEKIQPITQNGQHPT
# TRHR agonist = qHTS for Small Molecule Agonists and Allosteric Enhancers of Human TRH Receptor: Primary Screen for Agonists; AID 493084, 2011; activation, % at 2 µM; hit rate 0.18% among 360,000; TRHR cells, calcium flux fluo-8, FDSS agonist mode; note: 0% is about no effect
#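 Read-out: compound-evoked intracellular calcium rise in TRHR cells, fluo-8 dye, kinetic FDSS fluorescence at 1 s/cycle following a 10-cycle baseline. Cells cultured overnight before dye loading (30 min–1.5 h, RT).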
# D1 ag = Allosteric Agonists of the Human D1 Dopamine Receptor: qHTS; activation, % at 2 µM; hit rate 1% among 360,000; HEK293 T-REx D1 cells, calcium flux, agonist mode; AID 504660, 2011; note: 0% is about no effect
#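 Tetracycline-induced HEK293 TREx D1 cells, force-coupled to calcium signalling, were dye-loaded with a no-wash calcium kit. Compound was pin-added after a 10 s baseline. Fluorescence was read kinetically at 1 cycle/s for 180 s, with calcium rises flagged as agonism.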
# LDHA inh = qHTS assay for inhibitors of human lactate dehydrogenase; L-lactate dehydrogenase A chain (Homo sapiens), P00338; activity change, % (values are at about 110 or 230 µM); hit rate 0.15% among 480,000; purified LDHA, NADH/diaphorase-resazurin fluorescence; active compounds read low; in the data active = activity change below about -30%;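 note: plate controls were DMSO wells for no effect and wells without enzyme for full effect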
#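 Human LDH5 (2 nM) was incubated with 0.06 mM NADH and 0.2 mM pyruvate for 5 min at room temperature in Tris pH 7.4. Remaining NADH was coupled through diaphorase/resazurin, and resorufin fluorescence was read at 0 and 20 min.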
# D1 antag = Antagonist of Human D 1 Dopamine Receptor: qHTS. D(1A) dopamine receptor (Homo sapiens), P21728. HEK293 TREx D1 cells, calcium flux, dopamine EC80; active compounds read low. activity change, negative = inhibition, % at 10 µM. hit rate 3.2% among 360,000; in the data active = activity change below about -30%; note: % is set by controls: 0 for no effect and ±100 for the full control effect
#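 Cells carrying a force-coupled, tetracycline-inducible human D1 receptor report calcium flux. Each well gets a 10 s baseline, compound with 180 s monitoring, then an EC80 dopamine stimulus with a second 180 s kinetic read.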
# TRHR enhancer = qHTS for Small Molecule Agonists and Allosteric Enhancers of Human TRH Receptor: Primary Screen for Enhancers | Thyrotropin-releasing hormone receptor (Homo sapiens), P34981 | TRHR cells, fluo-8 calcium fluorescence, EC20 TRH enhancement | enhancement, % at 2 µM | hit rate 0.66% among 360,000 | AID 493056, 2011; in the data active = enhancement above about 30%; note: 0% is about no effect
#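 TRHR-expressing cells loaded with fluo-8 calcium dye were read kinetically (ex 480/em 530) during compound addition, then stimulated with an EC20 of TRH (10 nM final). Enhancement of the Gq-mediated intracellular calcium response was scored.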
# An asterisk follows results filed as active; · = no result given; ! = repeats disagree. Most compounds without a hit are left out; they make up all but 3.6% or so of the library. Cut-off read from the data, not from the text of the source, unless noted: active = activation above about 30%; inactive = the rest.
SMILES,D1 potentiator,TRHR agonist,D1 ag,LDHA inh,D1 antag,TRHR enhancer
Cc1ccc(OCC(=O)NCC(=O)OCc2cc(=O)n3nc(CC(C)C)sc3n2)cc1,-9,-1,1,0,-36*,10
COc1cccc(OC(=O)c2cc3ccccc3oc2=O)c1,-2,0,5,5,-30*,-2
Cc1cc(NCc2ccccc2)c2ccccc2n1,-2,1,6,-2,-13,-8
CC1(C)CSC(=NCc2ccccc2)N1C(=O)c1cccc([N+](=O)[O-])c1,-5,56*,85*,1,-38*,-29
COc1ccc2oc(=O)c(C(=O)N3CCN(c4ccccc4)CC3)cc2c1,-1,-1,0,-15,-41*,-6
Cn1c(=O)c2c(nc(N3CCCCC3)n2CCSc2nnnn2-c2ccccc2)n(C)c1=O,·,·,·,6,·,·
Cc1cc(Cl)ccc1Oc1ncnc2oc(-c3ccccc3)cc12,0,0,3,2,2,1
CCc1ccc(NC(=O)CSC2=C(C#N)C(c3ccco3)C3=C(CCCC3=O)N2)cc1 (stereo not given),-11,1,0,3,-61*,1
N#CC(C#N)=C(Nc1ccc(F)cc1)SCc1cccc(Br)c1,-10,3,30,-3,-42*,-5
O=C(c1ccc(F)cc1)N1CCCC(c2nc(-c3ccncc3)no2)C1 (stereo not given),-2,0,12,-8,14,-4
COC(=O)c1ccccc1NC(=O)Cn1ncc2c(C)n(Cc3ccc(F)cc3)c(C)c2c1=O,-3,1,3,-3,-71*,-3
Cc1cc(NC(=O)CSCC(=O)Nc2ccccc2OC(F)F)no1,0,0,1,-2,3,2
COc1cc(C(=O)Oc2ccc3c(=O)c(-c4ccccc4)coc3c2)cc(OC)c1OC,·,·,·,-32*,·,·
Cc1cc(NC(=O)c2ccc(-c3ccccc3F)o2)no1,-4,0,6,0,10,37*
Cc1cc(NCc2ccccc2)nc2ccccc12,-22,9,34*,-2,-66*,-7
O=C(Nc1ccc(F)cc1)NC1CCCCCCC1,4,1,12,-1,-35*,-4
Cc1ccccc1OCCSCc1nc2ccccc2[nH]1,-9,-3,8,-8,-30*,-2
CSc1cccc(NC(=O)Cc2ccc(Cl)cc2)c1,·,·,·,-3,·,·
COc1ccc(C(=O)COC(=O)Cc2coc3ccc4ccccc4c23)cc1OC,·,·,·,12,·,·
O=C(NCCCOC1CCCCC1)c1cc(=O)c2ccccc2o1,·,·,·,11,·,·
O=C(NNc1ccccn1)c1ccccc1CC[N+](=O)[O-],-10,0,2,0,-44*,-9
CCCN1C(=O)/C(=C\C=C2/Sc3ccccc3N2CCO)SC1=S,-5,14,30*,-6,2,-2
O=C(Nc1ccc2c(c1)C(=O)NC2=O)c1ccc(Cl)s1,-4,1,1,-16,7,-2
CC1CCN(C(=O)C(=O)Nc2sc3c(c2C(=O)O)CC(C)(C)OC3)CC1,7,0,3,-4,-58*,7
Cc1ccc(SCc2nc(-c3ccc(C(=O)NCc4ccc(Cl)cc4)cc3)oc2C)cc1,-3,0,2,-2,-84*,-10
SMILES,D1 potentiator,TRHR agonist,D1 ag,LDHA inh,D1 antag,TRHR enhancer
COc1cccc2cc(-c3cc(=O)oc4ccc(C(C)(C)C)cc34)oc12,·,·,·,-3,·,·
COc1cc(C)ccc1OCC(=O)NC1CCCCCC1,-2,0,2,0,-30*,0
CN1CCN(CC(=O)NN(Cc2ccccc2)c2ccccc2)CC1,8,0,0,-44*,11,5
CCOC(=O)c1c(NC(=O)c2ccc(S(=O)(=O)N(C)C3CCCCC3)cc2)sc2c1CCN(C(C)C)C2,-1,32*,56*,3,19,0
CCCCOc1ccc(CSC(=N)N)cc1Cl,10,0,65*,-10,42,3
Cc1onc(-c2ccccc2Cl)c1C(=O)OCn1nnc2ccccc2c1=O,-7,1,2,0,-50*,1
N#Cc1cc2c(nc1SCC(=O)O)CCCCC2,2,0,4,-1,-6,3
COc1ccc(NC(=O)Cn2nnc(-c3cccc(F)c3)n2)cc1S(=O)(=O)N1CCOCC1,·,·,·,3,·,·
O=C(CCCn1c(SCC(=O)NCC2CCCO2)nc2ccccc2c1=O)NCc1ccccc1 (stereo not given),0,-1,2,-5,-1,-8
Cc1cccc(COC(=O)C2=NN(C3CCS(=O)(=O)C3)C(=O)CC2)c1 (stereo not given),·,·,·,2,·,·
CC(C)C(NC(=O)c1ccccc1F)C(=O)NCc1ccccc1 (stereo not given),-9,0,0,-3,-57*,-4
O=C(CSc1nnnn1C1CCCCC1)N(Cc1cccs1)c1ccc2c(c1)OCCO2,·,·,·,5,·,·
OC[C@H]1O[C@@H](O[C@@H]2[C@@H](CO)O[C@@](O)(CO)[C@H]2O)[C@H](O)[C@@H](O)[C@H]1O,-7,2,-1,-8,-36*,5
Cc1ccc(CNC(=O)C2(C)CN(S(C)(=O)=O)CC(=O)N2c2ccc(C(C)C)cc2)cc1 (stereo not given),·,·,·,6,·,·
COc1ccc2[nH]cc(CCNC(=O)CCC3CCCCC3)c2c1,-4,-1,-1,-2,-43*,-6
C=CCNC(=O)CSc1cc(C)c2cc(C)cc(C)c2n1,·,·,·,-10,·,·
O=C(NCCN1CCN(c2ccccc2F)CC1)C1COc2ccccc2C1 (stereo not given),-5,0,-2,-10,-57*,6
COc1ccc(NC(=O)C(=O)c2c[nH]c3ccccc23)cc1,·,·,·,-7,·,·
Cc1cc(C)cc(NC(=O)C(Nc2ccc3oc(C)nc3c2)c2ccccc2)c1 (stereo not given),·,·,·,89,·,·
O=C(NCc1ccc2c(c1)OCO2)c1nnc(Cc2ccc(F)cc2)o1,-2,0,3,-8,-56*,-11
CCOc1ccccc1NC(=O)Cn1ncc2c([nH]c3ccccc32)c1=O,-4,-1,3,0,-30*,0
